Compound activity as filed in PubChem BioAssay.
DT40 TDP1 CPT: growth inhibition of DT40 Tdp1-/-;hTDP1 cells with camptothecin (screen for TDP1 inhibitors). chicken DT40 Tdp1-/-;hTDP1 cells + 20 nM CPT, ATP luminescence, 48 h. Potency, µM (top dose mostly 46.2 µM), for the others: at the top dose activity change, negative = growth inhibition, most hits filed as inhibitors. hit rate 12% among 420,000. AID 686979; further: potency means the concentration at half of the fitted maximal effect; nearly all actives have a fitted effect of over 55% in size
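Chicken DT40 Tdp1-/- cells complemented with human TDP1, 400 cells/well, exposed to compounds plus 20 nM camptothecin for at least 48 h at 37 C; viability read as ATP content by CellTiter-Glo luminescence.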
HT1080NT lethal: kills 2HG-producing HT-1080-NT fibrosarcoma cells; HT-1080-NT fibrosarcoma viability, CellTiter-Glo ATP luminescence, 48 h; Potency, µM (titrated, usually from 46.1 µM), for the others: top-dose activity, negative = less viability, usual class: cytotoxic; hit rate 1.6% among 360,000;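 further: NT is the 2HG producing partner of a matched IDH1 knockdown line; potency means the concentration at half of the fitted maximal effect; 0% = DMSO-treated cells and -100% = media-only wells without cells; nearly all actives have a fitted effect of over 55% in size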
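HT-1080-NT; 750 cells/well; 5% FBS RPMI; 48 h compound, 37 degrees C; CellTiter-Glo luminescence; curve fitting and curve-class assignment.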
IL1B secr inh: inhibitors of inflammasome signaling (IL-1 beta secretion) | THP-1 LPS/ATP IL-1B secretion, AlphaLISA, 16 h; stronger effect = lower value | activity change, % at 57.5 µM | hit rate 4.7% among 360,000; in the data active means activity change below about -50%; inconclusive means mostly about -30% to -49%
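THP-1 cells pretreated 1 hr with compounds (up to 57.5 uM final), then stimulated with LPS (250 ng/mL final) plus ATP (1.25 mM final); secreted IL-1B measured by AlphaLISA after 16 hr, decreased signal indicating inhibition.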
HT1080 IDH1KD tx: toxicity to HT-1080 IDH1 knockdown cells (counter line); hit rate 2% among 360,000; HT-1080 IDH1 knockdown viability, ATP luminescence, 48 h; Potency, µM (series often up to 46.1 µM), for inactives: top-dose activity, negative = toxicity, actives largely listed as cytotoxic; AID 686971;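 further: potency means the concentration at half of the fitted maximal effect; 0% = DMSO wells and -100% = cell-free medium wells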
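Viability of IDH1-knockdown HT-1080 fibrosarcoma cells was assessed by CellTiter-Glo after 48 h at 37 °C with titrated compound; concentration-effect curves were classified by fit quality and response size.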
ELG1 repair inh: inhibitors of ELG1-dependent DNA repair in HEK293T cells. HEK293T ELG1-luciferase reporter, luminescence, 16 h; DNA damage induced by 5-fluorouridine. Potency, µM (doses to about 46.1 µM), without a hit: top-dose activity change, negative = inhibition, most hits filed as inhibitors. hit rate 2.3% among 330,000; further: potency means the concentration at half of the fitted maximal effect; nearly all actives have a fitted effect of over 55% in size
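Cells (2,000 per well) received 5-fluorouridine plus test compound or DMSO and were incubated 16 hr at 37 °C, 5% CO2. Luciferase activity was read by luminescence 30 min after ONE-Glo addition; signal suppression marked inhibition of damage-induced ELG1 function.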
DT40 TDP1 no CPT: qHTS for Inhibitors of human tyrosyl-DNA phosphodiesterase 1 (TDP1): qHTS in cells in absence of CPT. DT40 Tdp1-/- hTDP1 cells, no CPT, ATP luminescence, 48 h. Potency, µM (series often up to 46.2 µM), for inactives: at the top dose activity change, negative = growth inhibition, actives largely listed as inhibitors. hit rate 15% among 420,000. AID 686978, 2013; further: potency means the concentration at half of the fitted maximal effect; nearly all actives have a fitted effect of over 55% in size
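DT40 Tdp1-/-;hTDP1 cells, no CPT (DMSO vehicle only), 400 cells/well; compounds pin-transferred; ≥48 hr, 37 °C; CellTiter-Glo 30 min RT dark, luminescence read.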
* hit, by the source's call; i = inactive; ? = inconclusive; · = no result shown; [ ] = dose if it differs, or a comment. Sampled rows, rich in hits. Any-hit rate of the full collection: about 19%. Unless noted, the call rests on the fitted dose curve; in most records, active means well fitted curve in the direction sought with a large enough effect; inconclusive means small, poorly fitted or top-dose-only effect, or another doubt; inactive means no such curve, though single readings can be large; an effect the other way counts as inactive or inconclusive. Unless noted, on the % scale 0 is the no-effect control and ±100 the full control effect.

SMILES	DT40 TDP1 CPT	HT1080NT lethal	IL1B secr inh	HT1080 IDH1KD tx	ELG1 repair inh	DT40 TDP1 no CPT
Cc1cc(C(=O)OCC(=O)Nc2ccccc2C(F)(F)F)on1	7.0%	-2.8%	-4.3	-1.6%	21.8%	-0.6%
Cc1ccc(NS(=O)(=O)c2cccc(C(=O)NC3CCN(Cc4ccccc4)CC3)c2)cc1	4.11µM*	-4.6%	·	-29.5%	·	5.8µM*
CCCN1Cc2cccc(C(=O)NCCc3cccc(C)c3)c2C1=O	?	-1.0%	-8.6	0.0%	-20.8%	?
C=CCOC(=O)c1cn(CC)c2nc(C)ccc2c1=O	8.3%	5.1%	-7.3	11.9%	-5.5%	-5.2%
CC(NC(=O)c1cccnc1)C(c1cccs1)N1CCN(c2ccccc2F)CC1 (stereo unspecified)	23.1µM*	-21.7%	-1.2	-2.8%	?	?
COC(=O)CC(=O)CSc1nc2c(cc1C#N)CCCCC2	6.9%	-1.5%	17.4	-5.5%	?	0.2%
COc1ccc(C2=C(C=C(C#N)C#N)C(c3ccccc3C)c3ccccc3O2)cc1OC (stereo unspecified)	?	-5.2%	-18.0	-13.5%	?	20.6µM*
O=C(NCC(c1cccnc1)N1CCc2ccccc2C1)C(=O)Nc1ccc(Cl)cc1 (stereo unspecified)	11.6µM*	·	·	·	·	8.2µM*
CCc1cc(C(=O)N2CCCC(C(=O)c3cccc4ccccc34)C2)n(C)n1 (stereo unspecified)	?	-5.4%	-14.5	-18.3%	?	14.6µM*
COc1ccc(-c2cc(C(=O)Nc3c(C)nn(Cc4ccc(Cl)cc4)c3C)no2)cc1	-29.8%	-1.6%	37.8	?	?	?
Cc1cc(-c2ccc(S(=O)(=O)N(C)c3ccc(C)c(C)c3)s2)on1	3.26µM*	?	23.7	?	-12.5%	4.11µM*
Cn1c(C(=O)N2CCCC(C(=O)N3CCN(C(=O)c4ccco4)CC3)C2)cc2sccc21 (stereo unspecified)	14.6µM*	-3.1%	-2.3	-10.5%	?	?
COc1cccc(CN2CCC2(C)C(=O)Nc2cccc3cccnc23)c1OC (stereo unspecified)	16.4µM*	?	-1.2	?	·	18.4µM*
Cc1ccc(C(=O)Nc2ccc3c(c2)N(C)C(=O)c2ccccc2S3)cc1	5.17µM*	·	·	·	·	2.31µM*
CCOC(=O)c1c2c(n(C)c1C)C(=O)C(=O)c1ccc(Br)cc1-2	1.46µM*	?	37.3	?	·	2.06µM*
S=C(Nc1ccccc1)NC1CCN(Cc2ccccc2)CC1	-19.4%	-5.7%	-26.9	-7.1%	-14.9%	?
COc1ccc(NC(=O)C2(C)CCN2CCOc2ccccc2)cc1OC (stereo unspecified)	?	16.3%	-23.6	5.6%	·	?
O=S(=O)(c1ccccc1)N1CCN(C(=S)NC2CCCC2)CC1	-3.1%	-4.2%	i	0.0%	?	-13.4%
Cc1cccc(N2CCN(C(=O)c3cc(S(=O)(=O)N4CCCC4)cn3C)CC2)c1C	23.1µM*	?	27.8	14.6µM*	-1.7%	?
COc1ccc(C(=O)Nc2nc(CC(=O)NCCc3cccc(OC)c3)cs2)cc1	?	-1.3%	?	-8.7%	-25.4%	14.6µM*
Cc1ccc(NC(=O)COc2ccc(-n3cnnn3)cc2)cc1C	16.5%	6.4%	5.4	4.0%	26.2%	6.5%
CCOCCc1nnc(NC(=O)C2CC(=O)N(c3ccc(OCC)cc3)C2)s1 (stereo unspecified)	3.7%	1.2%	26.9	1.9%	15.7%	5.6%
Cc1cc(Br)ccc1NC(=O)CN(C)C(=O)C1CCN(c2ncnc3sc(C)c(C)c23)CC1	?	?	-56.3*	?	·	20.6µM*
O=C(/C=C/[C@H]1O[C@@H](n2ccc(=O)[nH]c2=O)[C@H](O)[C@@H]1O)NCC1CCCO1 (stereo partly specified)	-5.1%	15.1%	8.8	18.4%	·	0.8%
CC(C)Oc1ccc(C(=O)Nc2ccc(-c3nc4ccccc4s3)cc2)cc1	10.3µM*	·	·	·	·	?
SMILES	DT40 TDP1 CPT	HT1080NT lethal	IL1B secr inh	HT1080 IDH1KD tx	ELG1 repair inh	DT40 TDP1 no CPT
O=C(N/N=C/c1ccsc1)c1cc(-c2cccs2)nc2ccccc12	10.3µM*	?	7.2	?	?	8.2µM*
Cc1cccc(N2CCN(C(=O)C3CCN(c4ncnc5c4nc4n5CCCCC4)CC3)CC2C)c1 (stereo unspecified)	6.51µM*	?	?	?	4.11µM*	4.61µM*
COc1ccc2[nH]c(=O)c(CNC3CCCCC3)cc2c1	-26.2%	-0.1%	-13.3	9.9%	3.9%	-21.2%
Cc1ccc(C)c(C2=NNC(=NCc3ccccc3)SC2)c1	?	?	24.9	-22.2%	?	?
CCCCn1nnnc1C(c1cc2ccccc2o1)N1CCN(c2cc(C)nc3ccccc23)CC1 (stereo unspecified)	?	18.4µM*	-24.3	?	·	?
COc1cccc(OC)c1C(=O)Nc1ccc(-c2nc3ncccc3o2)cc1	-20.5%	·	·	·	·	?
CC(C)=CCC1C(=O)N(c2ccccc2)N(c2ccccc2)C1=O	3.76µM*	·	·	·	·	3.76µM*
O=S(=O)(c1cccc(NC(=S)N2CCN(c3ccc(F)cc3)CC2)c1)C(F)F	?	1.7%	-3.3	-10.5%	?	-66.5%
C#CCN(C[C@@H]1[C@@H](OC(=O)NCC2CCCCC2)[C@@H](OC(=O)NCC2CCCCC2)CN(C(=O)OC(C)C)N1C(=O)OC(C)C)S(=O)(=O)c1ccc(C)cc1	9.2µM*	-2.3%	-11.7	-5.8%	·	7.31µM*
O=C(Nc1nc(-c2ccc3c(c2)OCCO3)cs1)C1CC(=O)N(c2ccc3c(c2)OCCO3)C1 (stereo unspecified)	11.2µM*	·	·	·	·	?
N#C/C(C(=O)N1CCCCC1)=C1\Nc2ccccc2S1	2.8%	0.8%	-8.8	2.2%	?	?
CCc1ccc(NC(=S)NC2CCN(Cc3ccccc3)CC2)cc1	7.31µM*	-26.6%	0.0	-18.6%	4.3%	11.6µM*
CC(=O)N1N=C(c2ccc(Br)cc2)OC12CCCC2	-9.5%	22.3%	4.5	10.2%	-1.5%	-19.8%
CCn1c2ccccc2c2cc(NC(=O)COC(=O)c3cc(OC)c(OC)cc3OC)ccc21	20.6µM*	-0.6%	-5.9	4.7%	9.2µM*	20.6µM*
